Screening results from PubChem BioAssay.
Only some compounds are listed: those with a hit (about 11% of all), similar ones and a draw of the others.
G9a block: G9a (human) methyltransferase inhibition | Q96KQ7 | G9a H3K9 monomethylation, AlphaScreen, 2 h | Potency, µM (doses to about 102 µM), most hits filed as inhibitors | 350,000 compounds, 8.8% hits; further: nearly all actives have a fitted effect of over 75% in size
Target sequence (Q96KQ7 913-1193 limits assumed): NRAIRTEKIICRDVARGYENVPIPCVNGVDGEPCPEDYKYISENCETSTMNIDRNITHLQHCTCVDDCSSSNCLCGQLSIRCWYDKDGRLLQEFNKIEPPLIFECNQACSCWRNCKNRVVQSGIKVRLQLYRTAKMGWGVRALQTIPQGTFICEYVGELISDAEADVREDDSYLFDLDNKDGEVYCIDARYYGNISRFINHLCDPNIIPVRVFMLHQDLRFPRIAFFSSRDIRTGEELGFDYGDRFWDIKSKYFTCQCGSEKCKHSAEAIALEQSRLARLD
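Quantitative HTS format: methyltransferase activity on a biotin-tagged H3K9 peptide is measured by AlphaScreen, using a rabbit anti-monomethyl-H3K9 antibody with streptavidin donor and anti-IgG acceptor beads. Final levels are 20 nM enzyme, 500 nM peptide, 20 uM SAM; 2 h RT.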
HP1b binding inh: HP1-beta chromodomain-methylated histone interaction inhibition; Potency, µM (highest dose often 114 µM), actives largely listed as inhibitors; AlphaScreen HP1-beta / biotin-H3K9me3 peptide binding; 390,000 compounds, 0.56% hits; further: nearly all actives have a fitted effect of over 70% in size
Target sequence (P83916 whole entry, looked up): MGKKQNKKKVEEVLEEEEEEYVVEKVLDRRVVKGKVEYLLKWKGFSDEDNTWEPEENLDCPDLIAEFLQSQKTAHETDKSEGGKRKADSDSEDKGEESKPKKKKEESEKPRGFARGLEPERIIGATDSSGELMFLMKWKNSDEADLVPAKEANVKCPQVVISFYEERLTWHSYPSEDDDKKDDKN
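AlphaScreen: HP1-beta (50 nM) preformed 30 min with biotin-H3(1-18)K9me3 peptide (50 nM) in PBS pH 7.4, 0.01% Tween-20. Compound added for 30 min at RT, then streptavidin donor/nickel chelate acceptor beads (10 ug/mL) for 30 min.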
L3MBTL1 inh: L3MBTL1 (human) inhibition; AlphaScreen L3MBTL1–H3K9me1 peptide binding; Potency, µM (highest dose often 57.1 µM), most hits filed as inhibitors; 230,000 compounds, 0.66% hits; further: nearly all actives have a fitted effect of over 60% in size
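Read-out is AlphaScreen signal from streptavidin donor and nickel chelate acceptor beads (10 ug/mL final each) bridging L3MBTL1 (50 nM) and biotinylated K9-monomethylated H3(1-15) peptide (75 nM), after 30 min compound exposure at room temperature.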
BAZ2B inh: BAZ2B (human) inhibition; Q9UIF8; Potency, µM (doses to about 114 µM), actives largely listed as inhibitors; AlphaScreen BAZ2B-H3K14Ac peptide displacement; AID 504333; 360,000 compounds, 4.4% hits; further: nearly all actives have a fitted effect of over 60% in size
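BAZ2B 50 nM plus b-H3(5-23)K14Ac 50 nM, PBS pH 7.4/0.01% Tween-20, 30 min RT; compound added (max 110 uM), 30 min RT; streptavidin donor/Ni-chelate acceptor beads 10 ug/mL final, 20 min dark; AlphaScreen read.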
JMJD2A Tudor inh: JMJD2A Tudor domain (human) inhibition; 390,000 compounds, 4.4% hits; Potency, µM (top dose mostly 114 µM), most hits filed as inhibitors; AID 504339; AlphaScreen JMJD2A-Tudor / H3K4me3 peptide binding; O75164; further: nearly all actives have a fitted effect of over 50% in size
Hits are given with their value; – = inactive; ? = inconclusive; · = not tested or not shown; ! = a repeat was not active; [ ] = dose if it differs, or a comment. The call rests on the fitted dose curve; in most records, active means well fitted inhibition curve with a large enough effect; inconclusive means small, poorly fitted or top-dose-only effect; inactive means no such curve, though single readings can be large or run the other way.

SMILES	G9a block	HP1b binding inh	L3MBTL1 inh	BAZ2B inh	JMJD2A Tudor inh
COc1ccc(-c2nnc(SC(C(=O)c3c[nH]c4ccccc34)c3ccccc3)n2N)cc1OC (stereo not given)	8.91µM	–	–	–	?
O=C(Cn1nnc(-c2ccccc2)n1)N/N=C/c1cccc([N+](=O)[O-])c1O	–	–	–	45µM	?
O=c1oc2ccc3ccccc3c2cc1-c1nnc(Nc2ccccc2)s1	–	–	·	–	–
O=C(O)c1ccc(-c2sc(Nc3ccccc3)n[n+]2-c2ccccc2)cc1	·	–	–	?	44.7µM
O=C(O)CCc1ccc(-c2cccs2)n1CCc1ccccc1	·	–	–	28µM	?
CCN(c1ccccc1)S(=O)(=O)c1ccc(N2CCN(c3ccc(O)cc3)CC2)nc1	·	50.1µM	?	·	22.4µM
COc1cc2ccccc2cc1C(=O)Nc1cccc(-c2nc3cc(C)c(C)cc3o2)c1C	3.2µM	–	·	–	–
CCOc1ccc(N2C(=O)C3C(c4ccccc4F)NN(C(=O)c4ccc(C)cc4)C3C2=O)cc1 (stereo not given)	50µM	–	–	–	–
Cc1ccc(C)c(-c2cc(C(=O)NC3CC3)c3ccccc3n2)c1	45µM	–	·	–	–
CCn1c(O)c(C#N)c(C)cc1=O	45µM	–	–	–	–
Cc1ccc(CNC(=O)c2ccc3nc(SCc4ccc(F)cc4)[nH]c3c2)cc1	7.94µM	?	·	39.8µM	7.94µM
COc1ccc(Cl)cc1-c1csc(N)n1	–[0.501 µM]	–	–	–	–
Cc1ccc2nc(-c3ccc(NC(=O)CSCC(=O)O)cc3)sc2c1	–[12.7 µM]	–	–	–	–
CCCCOC(=O)Nc1ccc(N2CCCCC2)cc1	7.94µM	?	–	?	28.2µM
Cn1cnnc1Sc1ccc(/C=C(\CCC(=O)O)c2nc3ccccc3s2)cc1[N+](=O)[O-]	?	–	–	?	–
Cn1c(CCc2ccccc2)n[nH]c1=S	?	–	–	–	28µM
O=C(c1n[nH]c2ccccc12)N1CCCCC1	–	–	–	–	–
CCOc1ccc(OCCC(=O)N(CC(C)C)c2c(N)n(Cc3ccccc3)c(=O)[nH]c2=O)cc1	·	–	·	·	–
N#Cc1c2n(c3c(=O)[nH]cnc13)CCCC2	–	–	–	–	–
COc1ccc(/C=C2\CC/C(=C\c3ccc(OC)c(OC)c3)C2=O)cc1OC	?	–	–	20µM	?
CCN(CCNC(=O)c1ccc(C#N)cc1)c1cccc(C)c1	13µM	–	·	–	–
CC(C)(C)c1cc[n+](-c2[nH]c(=O)sc2/C=N/NC([S-])=Nc2ccccc2)cc1	14.1µM	–	–	–	–
COc1cc(OC)cc(C(=O)N(Cc2ccco2)Cc2cccs2)c1	·	–	·	·	–
Cc1nnc(-c2cccc(Br)c2)c2cn(-c3ccccc3)nc12	–	–	–	–	?
NC(=O)c1ccsc1NC(=O)c1ccc2c(c1)CCCC2	–	–	–	–	–
SMILES	G9a block	HP1b binding inh	L3MBTL1 inh	BAZ2B inh	JMJD2A Tudor inh
COc1cccc(C(=O)N2CCc3cc(OC)c(OC)cc3C2COc2ccc3c(C)cc(=O)oc3c2)c1 (stereo not given)	–	–	·	–	–
O=C(Nc1ccc2c(c1)OCO2)C1CCN(Cc2cc3c(cc2O)OCO3)CC1	31.6µM	?	·	–	?
CCSc1nc2c([nH]c3ccccc32)c(=O)n1-c1ccc(OC)cc1	–	–	·	–	–
Cn1cc(S(=O)(=O)N2CCOCC2)cc1C(=O)Nc1ccc(Cl)c(C(F)(F)F)c1	–	–	·	–	–
COc1cccc(CN(C)C(=O)c2ccc(N3CCCC3)c([N+](=O)[O-])c2)c1	50.1µM	–	·	?	44.7µM
Cc1cc(C=C2C(=O)c3ccccc3C2=O)c(C)n1-c1ccc(C(=O)O)cc1	35µM	–	?	?	–
C/C=C1\COC(C(=O)NCc2ccccn2)(C(F)(F)F)C=C1C=C(C)C (stereo not given)	·	–	·	·	–
c1ccc(-c2ccccc2OCCCCN2CCCCCC2)cc1	7.9µM	–	–	50µM	22µM
CC1CCN(CCCOc2ccc(Br)cc2Cl)CC1	16µM	?	–	56µM	4µM
Cc1oc2ccc(O)c(CN3CCCCCC3)c2c1C(=O)Nc1cccc(C(F)(F)F)c1	–	–	·	?	–
Cc1nc2ccc(S(=O)(=O)N(CC(=O)Nc3cccc(C)c3C)Cc3ccccc3)cc2s1	–	–	·	–	–
O=C(NCCCn1ccnc1)C(F)(F)C(F)(F)C(=O)NCCCn1ccnc1	14µM	–	?	20µM	?
O=c1oc2ccccc2nc1/C=C(O)/C=C/c1ccc(F)cc1	45µM	–	?	50µM	?
NC(Cc1cccc(-c2ccccc2CP(=O)(O)O)c1)C(=O)O (stereo not given)	9.5µM!	·	·	·	·
CC(=O)Nc1sc(N/N=C/c2ccc(C)cc2)nc1-c1ccc(C)cc1	?	?	–	?	44.7µM
Cc1cc(C(=O)N/N=C/c2cc([N+](=O)[O-])ccc2O)c2ccccc2n1	–	–	17.8µM	17.8µM	25.1µM
C=CCn1c(C)cc(-c2csc(NC(=O)C3=COCCO3)n2)c1C	45µM	–	–	–	–
C=CCn1c(CNC(=O)c2ccco2)nnc1SCC(=O)c1ccc(F)cc1	?	–	·	–	–
Nc1nc(SCC(=O)Nc2ccc(F)cc2)[nH]c(=O)c1NC(=O)c1ccc(F)c(F)c1	79µM	–	·	–	–
CCC(C)Sc1cc(-c2nc3cc(C)ccn3c2NC2CCCCC2)ccc1OC (stereo not given)	·	–	–	·	50.1µM
COc1ccc(Cc2nc(-c3ccc(Br)o3)no2)cc1OC	50.1µM	–	–	–	–
COc1ccc(-c2nc3ccc(NS(=O)(=O)c4ccc(C)cc4)cc3o2)cc1	–	–	·	–	–
CN1C[C@@H]2[C@@H]3C(=O)N(Cc4ccccc4)C(=O)[C@@H]3[C@](C)(C1=O)N2C(=O)c1ccccc1	·	–	·	·	–
O=C(O)Cc1c(O)ccc2ccccc12	–[12.7 µM]	–	–	–	–
CC(=O)Nc1nnc(C2=COCCO2)o1	–	–	–	79µM	22µM
SMILES	G9a block	HP1b binding inh	L3MBTL1 inh	BAZ2B inh	JMJD2A Tudor inh
CCOC(=O)c1sc(N2C(=O)C(O)=C(C(=O)c3ccc(C)o3)C2c2ccc(OC)c(OC)c2)nc1C (stereo not given)	–	–	·	–	–
Cc1cc2c(cc1S(=O)(=O)Nc1cc(C(F)(F)F)cc(C(F)(F)F)c1)OCC(=O)N2	–	–	·	–	–
Cc1cccc(C(=O)N/C(=C\c2ccco2)C(=O)N2CCCCCC2)c1	?	–	·	–	–
COc1cc(CNC(C)(C)CO)ccc1OCC(=O)NC(C)(C)C	–	–	–	–	–
CCN1CCN(CCCNC(=O)c2cc3c(s2)-c2c(C)cccc2OC3)CC1	–	–	·	–	–
Cc1cc2c(s1)c1cnn(Cc3cccc(Cl)c3)c(=O)c1n2C	·	·	·	·	–
CC(NC(=O)C1CCN(S(=O)(=O)c2cc([N+](=O)[O-])ccc2Cl)CC1)c1ccccc1 (stereo not given)	–	–	–	–	–
OCCNC(=S)Nc1ccc2nsnc2c1	35µM	–	·	–	–
NC(=O)C1(N2CCCCC2)CCN(CCCC(=O)c2ccc(F)cc2)CC1	–[12.7 µM]	·	·	·	·
